Assay results: PubChem BioAssay (NCATS)
Several values for one entry are separate records, joined by “and”; a condition that tells them apart may be missing. Identical values can stand only once. Records with an inconclusive call do not appear. Entries that show only a call come without a potency. A structure can be active in one record and inactive in another. Activity calls are given as the source filed them. Calls follow the shape of the dose curve; as a rule, active = well fitted inhibition curve with a large enough effect; inconclusive = small, poorly fitted or top-dose-only effect; inactive = no such curve, though single readings can be large or run the other way.

Experiment: qHTS assay for measurement of the activity of small molecule inhibitors on Zika virus induced Caspase-3 activity in human iPSC derived neural progenitor cells (hNPCs) (AID 1224857); also: nearly all actives have a fitted effect of over 65% in size
Settings: hNPCs ZIKV-induced caspase-3/7, Caspase-Glo luminescence, 6 h; series mostly up to 45.7 µM
Text: National Center for Advancing Translational Sciences [NCATS]
Johns Hopkins University School of Medicine
Increase in the Caspase-3 activity indicates an activation of apoptosis cell death pathway caused by Zika virus infection in certain types of neuronal cells including human neural progenitor cells (hNPCs), astrocytes, and astrocytoma cell line (SNB-19). This cell-based caspase-3 activity assay measures the increased caspase-3 activity in the human iPSC derived neural progenitor cells (hNPCs) after a 6-hour Zika virus infection with a luminescence readout. A decrease in the luminescence signal in this assay by small molecule treatment indicates an inhibitory effect of that small molecule on the Zika virus induced caspase-3 activity that may correlate with its effect on reduction of Zika virus caused cell death.
The medium for hNPCs consists of DMEM/F12, N2 supplement (ThermoFisher, Cat.# 17502048), NEAA (ThermoFisher, Cat. # 11140050), 2 ug/ml heparin, 2 uM cyclopamine, and B27 (ThermoFisher, Cat. # 17504044). A Caspase-Glo 3/7 assay kit (catalog number G8092; Promega, Madison, WI) was used to detect caspase-3 activity induced by Zika virus infection in human cells. The reagent mixture was reconstituted as described in the protocol from the manufacturer. Polystyrene tissue culture treated and PDL coated white plates were obtained from Greiner Bio-One (Monroe, NC). Cells were seeded in 384- or 1536-well assay plates and cultured at 37 C with 5% CO2 for 16 to 20 hours. The typical cell seeding density in the 1536-well plate assay is 350 cells/well in 3 ul medium for hNPCs in tissue culture treated plates. Compounds were added to cells and incubated for one hour before addition of ZIKV solution to cells (2 FFU/cell). After incubation at 37 C with 5% CO2 for 6 hours, the reagent mixture of Caspase-Glo 3/7 assay kit was added to each well, followed by incubation at room temperature for 30 minutes. The luminescence intensity of the assay plates was measured using a ViewLux plate reader (PerkinElmer). Data were normalized by using the cell-containing wells without ZIKV as a negative control (0% induction of caspase 3/7 activity) and wells containing ZIKV infected cells (Caspase-3 activity induced) as a positive control (100% induction of caspase 3 activity). The percentage inhibitions of the increased Caspase-3 activity by small molecule inhibitors were then calculated.
Potency is read from the fitted curve at half-maximal effect.

SMILES	Potency
Cc1ccnc2c1NC(=O)c1cccnc1N2C1CC1	inactive
COc1ccc(C(=O)CC(=O)c2ccc(C(C)(C)C)cc2)cc1	inactive
N[C@@H](Cc1ccc(O)c(O)c1)C(=O)O	inactive
Nc1nc(N)nc(-c2cc(Cl)ccc2Cl)n1	inactive
CNC1CCCN(c2c(F)cc3c(=O)c(C(=O)O)cn(C4CC4)c3c2OC)C1 (stereo not given)	inactive
COc1cc2nc(N3CCCN(C)CC3)nc(NC3CCN(Cc4ccccc4)CC3)c2cc1OC	inactive
Oc1c(Cl)cc(Cl)c2cccnc12	inactive
O=C(N[C@H](CO)[C@H](O)c1ccc([N+](=O)[O-])cc1)C(Cl)Cl	inactive
Cc1oc(=O)oc1CN1CCN(c2cc3c(cc2F)c(=O)c(C(=O)O)c2n3C(C)S2)CC1 (stereo not given)	inactive
CNS(=O)(=O)Cc1ccc2[nH]cc(CCN(C)C)c2c1	inactive
Clc1ccccc1CN1CCc2sccc2C1	inactive
CC(C)(C#N)c1cc(Cn2cncn2)cc(C(C)(C)C#N)c1	inactive
C[C@@H](CN1CC(=O)NC(=O)C1)N1CC(=O)NC(=O)C1	inactive
CCC(=O)O[C@]1(C(=O)CCl)[C@@H](C)C[C@H]2[C@@H]3CCC4=CC(=O)C=C[C@]4(C)[C@@]3(F)[C@@H](O)C[C@@]21C	inactive
Cc1onc(-c2ccccc2Cl)c1C(=O)N[C@@H]1C(=O)N2[C@@H]1SC(C)(C)[C@@H]2C(=O)O	inactive
CNNCc1ccc(C(=O)NC(C)C)cc1	inactive
C1CCC(C(CC2CCCCN2)C2CCCCC2)CC1 (stereo not given)	inactive
COc1cnc(NS(=O)(=O)c2ccc(N)cc2)nc1	inactive
Cc1c(-c2ccc(O)cc2)n(Cc2ccc(OCCN3CCCCCC3)cc2)c2ccc(O)cc12	inactive
C[C@@H]1C[C@H]2[C@@H]3CCC4=CC(=O)C=C[C@]4(C)[C@@]3(Cl)[C@@H](O)C[C@]2(C)[C@@]1(OC(=O)c1ccco1)C(=O)CCl	inactive

SMILES	Potency
O=P(O)(O)C(O)(Cc1cccnc1)P(=O)(O)O	inactive
CCOCC(O)COc1ccc(NC(=O)CC[S+](C)C)cc1 (stereo not given)	inactive
COc1cc2c(Nc3ccc(Br)cc3F)ncnc2cc1OCC1CCN(C)CC1	inactive
O=C(O)c1ccc(-n2nc(-c3ccccc3O)nc2-c2ccccc2O)cc1	inactive
COc1cccc(N(C)C(=S)Oc2ccc3c(c2)CCCC3)n1	inactive
Nc1nc(F)nc2c1ncn2[C@@H]1O[C@H](CO)[C@@H](O)[C@@H]1O	inactive
O=C(O)CSCC(=O)NC1CCSC1=O (stereo not given)	inactive
N[C@@H](C(=O)N[C@@H]1C(=O)N2C(C(=O)O)=C(Cl)CS[C@H]12)c1ccccc1	inactive
COc1cc(NS(=O)(=O)c2ccc(N)cc2)nc(OC)n1	inactive
COc1nc(N)nc2c1ncn2[C@@H]1O[C@H](CO)[C@@H](O)[C@@H]1O	inactive
CN1CCN(c2c(F)cc3c(=O)c(C(=O)O)cn4c3c2OCN4C)CC1	inactive
COc1cc([C@@H]2c3cc4c(cc3[C@H](O)[C@H]3COC(=O)[C@H]23)OCO4)cc(OC)c1OC	inactive
COc1c(N2CCNC(C)C2)c(F)cc2c(=O)c(C(=O)O)cn(C3CC3)c12 (stereo not given)	inactive
CCOC(=O)c1ccc(C#Cc2ccc3c(c2)C(C)(C)CCS3)nc1	inactive
CCCc1cc(C(N)=S)ccn1	inactive
CNCC[C@H](Oc1cccc2ccccc12)c1cccs1	inactive and 23.5 µM (active)
COc1cc2ncnc(Nc3cccc(Cl)c3)c2cc1OC	inactive
CC1=NN(c2ccccc2)C(=O)C1	inactive
CC1=CC(=O)c2ccccc2C1=O	inactive
Nc1[nH]c(=O)ncc1F	inactive
